Experimental data reported in PubChem BioAssay (EPA / NIEHS).
Several values for one entry are separate records, joined by “and”; a condition that tells them apart may be missing. Identical values can stand only once. Records with an inconclusive call do not appear. Where a structure was tested more than once in an assay, its records may differ in their call. Activity calls are given as the source filed them. The calls were made as follows, unless noted: active = hit-call score of the fitted dose curve at least 0.9, where 1 is the maximum; inactive = score below 0.9.

Legend:
[1] = target: human Retinoid X Receptor beta (RXRb), RXRB (gene 6257) (UniProt P28702); experiment: ATG_RXRb_TRANS: Attagene TRANS-FACTORIAL HepG2 Assay for human Retinoid X Receptor beta (RXRb) (AID 2283013; active = hit-call score of the fitted dose curve at least 0.9, where 1 is the maximum)
Summary of the method: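 HepG2 cells were transiently transfected with multiplexed GAL4-UAS reporters and a chimeric RXRb-Gal4 construct, then exposed for 24 h. Reporter mRNA was quantified by RT-PCR, FAM labeling, HpaI digestion and capillary electrophoresis; gain of signal was scored against DMSO.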

[2] = target: human Thyroid Receptor alpha (THRa1), THRA (gene 7067) (UniProt P10827); experiment: ATG_THRa1_TRANS: Attagene TRANS-FACTORIAL HepG2 Assay for human Thyroid Receptor alpha (THRa1) (AID 2283014; active = hit-call score of the fitted dose curve at least 0.9, where 1 is the maximum)
Summary of the method: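 HepG2 cells transiently transfected with multiplexed GAL4-UAS reporter units for exogenous chimeric THRa1-Gal4; reporter mRNA measured 24 h after dosing by RT-PCR, 6-FAM labelling, HpaI digestion and capillary electrophoresis. Gain-of-signal fitted versus DMSO baseline.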

[3] = read-out: E-selectin (Homo sapiens) (UniProt P16581); experiment: BSK_3C_Eselectin: BioMAP Diversity Plus: 3C Assay for Eselectin Biomarker Activity (AID 2283015); settings: primary human endothelial cells (HUVEC); actives raise or lower the signal
Summary of the method: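 Primary human umbilical vein endothelial cells (3C system) were dosed with chemical and cell-surface E-selectin measured by ELISA 24 h later. Bidirectional curve fitting used DMSO as negative control and baseline.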

[4] = read-out: Interleukin-1 alpha (IL1a), IL1A (gene 3552); experiment: BSK_BE3C_IL1a: BioMAP Diversity Plus: BE3C Assay for Interleukin-1 alpha (IL1a) Biomarker Activity (AID 2283016); settings: primary human bronchial epithelial cells; actives raise or lower the signal
Summary of the method: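 Human primary bronchial epithelial cells, 24 h chemical exposure; IL-1a quantified by ELISA, fitted bidirectionally against DMSO. Cytotoxicity assessed in parallel by SRB total-protein staining at the time of measurement.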

[5] = read-out: Monocyte Chemoattractant Protein-1 (MCP1), CCL2 (gene 6347); experiment: BSK_3C_MCP1: BioMAP Diversity Plus: 3C Assay for Monocyte Chemoattractant Protein-1 (MCP1) Biomarker Activity (AID 2283017); settings: primary human endothelial cells (HUVEC); actives raise or lower the signal
Summary of the method: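 Primary human umbilical vein endothelial cells (3C system) were exposed to test chemical for 24 h, after which MCP-1 was quantified by ELISA. Activity was fitted bidirectionally against DMSO as negative control and baseline.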

[6] = read-out: Monocyte Chemoattractant Protein-1 (MCP1), CCL2 (gene 6347); experiment: BSK_4H_MCP1: BioMAP Diversity Plus: 4H Assay for Monocyte Chemoattractant Protein-1 (MCP1) Biomarker Activity (AID 2283018); settings: primary human endothelial cells (HUVEC); actives raise or lower the signal
Summary of the method: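 Human umbilical vein endothelial cells (4H system) exposed to chemicals for 24 h in 96-well format. MCP-1 measured by ELISA; bidirectional fitting against DMSO, with SRB total-protein staining in parallel cultures for cytotoxicity.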

[7] = read-out: Human Leukocyte Antigen - DR isotype (HLADR), HLA-DRA (gene 3122); experiment: BSK_3C_HLADR: BioMAP Diversity Plus: 3C Assay for Human Leukocyte Antigen - DR isotype (HLADR) Biomarker Activity (AID 2283019); settings: primary human endothelial cells (HUVEC); actives raise or lower the signal
Summary of the method: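 Primary human umbilical vein endothelial cells (3C system) were dosed with compound and cell-surface HLA-DR was quantified by ELISA at 24 h. Activity was fitted bidirectionally against DMSO as negative control and baseline.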

[8] = read-out: Interleukin-8 (IL8), CXCL8 (gene 3576); experiment: BSK_3C_IL8: BioMAP Diversity Plus: 3C Assay for Interleukin-8 (IL8) Biomarker Activity (AID 2283020); settings: primary human endothelial cells (HUVEC); actives raise or lower the signal
Summary of the method: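 Primary human umbilical vein endothelial cells were dosed for 24 h. IL-8 was quantified by ELISA and fitted bidirectionally against DMSO. Cytotoxicity was assessed in parallel cultures by SRB staining at 560 nm.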

[9] = read-out: Monokine induced gamma interferon (MIG), CXCL9 (gene 4283); experiment: BSK_3C_MIG: BioMAP Diversity Plus: 3C Assay for Monokine induced gamma interferon (MIG) Biomarker Activity (AID 2283021); settings: primary human endothelial cells (HUVEC); actives raise or lower the signal;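 as to AC50: MIG protein level measured by immunoassay in the treated endothelial cultures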
Summary of the method: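 HUVEC primary endothelial cultures dosed with chemical; MIG quantified by ELISA at 24 h. Data fitted bidirectionally against DMSO control, with parallel SRB total-protein staining for cytotoxicity.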

[10] = target: human Vitamin D Receptor (VDR), VDR (gene 7421) (UniProt P11473); experiment: ATG_VDR_TRANS: Attagene TRANS-FACTORIAL HepG2 Assay for human Vitamin D Receptor (VDR) (AID 2283022; active = hit-call score of the fitted dose curve at least 0.9, where 1 is the maximum)
Summary of the method: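 HepG2 cells were transiently transfected with multiple GAL4-UAS reporter units, so signal reflects exogenous chimeric receptor-Gal4 activity. After 24 h compound exposure, reporter mRNA was measured by RT-PCR, fluorescent labelling and capillary electrophoresis, fitted for gain of signal versus DMSO.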

[11] = BSK_3C_SRB: Viability Assessment in the BioMAP Diversity Plus: 3C Assay (AID 2283023); settings: primary human endothelial cells (HUVEC);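 also: fitted both ways against DMSO so a hit may be signal rise or drop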
Summary of the method: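 Primary human umbilical vein endothelial cells in the 3C system were read 24 h after compound dosing. Total protein was stained with 0.1% sulforhodamine B after 10% TCA fixation and read at 560 nm, with bidirectional fitting against DMSO as baseline.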

[12] = read-out: Pselectin, SELP (gene 6403); experiment: BSK_4H_Pselectin: BioMAP Diversity Plus: 4H Assay for Pselectin Biomarker Activity (AID 2283026); settings: primary human endothelial cells (HUVEC); actives raise or lower the signal
Summary of the method: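 Primary human umbilical vein endothelial cells were treated 24 h, and cell-surface P-selectin was then quantified by ELISA. Bidirectional fit versus DMSO; cytotoxicity checked in parallel cultures by SRB total-protein staining.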

[13] = BSK_4H_SRB: Viability Assessment in the BioMAP Diversity Plus: 4H Assay (AID 2283027); settings: primary human endothelial cells (HUVEC);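 also: cells exposed to compound for 24 h before staining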;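 as to AC50: curves fitted both ways versus DMSO so AC50 may be loss or gain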
Summary of the method: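 Human umbilical vein endothelial cells, 24 h after chemical dosing; total protein measured by 0.1% sulforhodamine B staining after 10% TCA fixation, read at 560 nm. Bidirectional fitting against DMSO.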

[14] = BSK_BE3C_SRB: Viability Assessment in the BioMAP Diversity Plus: BE3C Assay (AID 2283028); settings: primary human bronchial epithelial cells;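 as to AC50: fitted both ways so AC50 may mark signal gain or loss versus DMSO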
Summary of the method: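 Human primary bronchial epithelial cells were exposed to test chemicals for 24 h. Total protein in parallel cultures was then measured by staining with 0.1% sulforhodamine B after 10% TCA fixation, with absorbance read at 560 nm. Activity was fitted bidirectionally against DMSO.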

[15] = read-out: Thrombomodulin, THBD (gene 7056); experiment: BSK_3C_Thrombomodulin: BioMAP Diversity Plus: 3C Assay for Thrombomodulin Biomarker Activity (AID 2283029); settings: primary human endothelial cells (HUVEC); actives raise or lower the signal
Summary of the method: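 Human umbilical vein endothelial cells were exposed to chemicals for 24 h; cell-surface thrombomodulin quantified by ELISA, with bidirectional fitting against DMSO baseline.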

[16] = read-out: Urokinase-type plasminogen activator receptor (uPAR), PLAUR (gene 5329); experiment: BSK_4H_uPAR: BioMAP Diversity Plus: 4H Assay for Urokinase-type plasminogen activator receptor (uPAR) Biomarker Activity (AID 2283030); settings: primary human endothelial cells (HUVEC); actives raise or lower the signal
Summary of the method: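 Primary human umbilical vein endothelial cells were exposed to chemical for 24 h before cell-surface uPAR was quantified by ELISA. Activity was fitted bidirectionally against the DMSO negative control baseline.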

[17] = read-out: Vascular endothelial growth factor receptor 2 (Homo sapiens) (UniProt P35968); experiment: BSK_4H_VEGFRII: BioMAP Diversity Plus: 4H Assay for Vascular endothelial growth factor receptor 2 (VEGFR2) Biomarker Activity (AID 2283031); settings: primary human endothelial cells (HUVEC); actives raise or lower the signal;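 as to AC50: cell-surface VEGFR2 protein level quantified by ELISA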
Summary of the method: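 Primary human umbilical vein endothelial cells in the BioMAP 4H system were dosed with test chemical, and 24 h later VEGFRII was measured by ELISA. Activity was fitted bidirectionally against DMSO as negative control and baseline.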

[18] = read-out: Matrix Metallopeptidase 1 (MMP1), MMP1 (gene 4312); experiment: BSK_BE3C_MMP1: BioMAP Diversity Plus: BE3C Assay for Matrix Metallopeptidase 1 (MMP1) Biomarker Activity (AID 2283024); settings: primary human bronchial epithelial cells; actives raise or lower the signal
Summary of the method: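 Human primary bronchial epithelial cells (BE3C system) dosed for 24 h; MMP-1 quantified by ELISA. Bidirectional fit against DMSO; cytotoxicity tracked in parallel cultures by SRB total-protein staining.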

[19] = BSK_3C_Vis: BioMAP Diversity Plus: 3C Assay for Morphology Visualization (AID 2283025); settings: primary human endothelial cells (HUVEC);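 also: fitted both ways so gain or loss versus DMSO counts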
Summary of the method: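 Human umbilical vein endothelial cell morphology was inspected by light microscopy 24 h after chemical dosing; scored bidirectionally relative to DMSO.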

Measured: AC50

Chain of human Retinoid X Receptor beta (RXRb), RXRB (gene 6257) (P28702 whole entry, looked up, the tested form may be a part): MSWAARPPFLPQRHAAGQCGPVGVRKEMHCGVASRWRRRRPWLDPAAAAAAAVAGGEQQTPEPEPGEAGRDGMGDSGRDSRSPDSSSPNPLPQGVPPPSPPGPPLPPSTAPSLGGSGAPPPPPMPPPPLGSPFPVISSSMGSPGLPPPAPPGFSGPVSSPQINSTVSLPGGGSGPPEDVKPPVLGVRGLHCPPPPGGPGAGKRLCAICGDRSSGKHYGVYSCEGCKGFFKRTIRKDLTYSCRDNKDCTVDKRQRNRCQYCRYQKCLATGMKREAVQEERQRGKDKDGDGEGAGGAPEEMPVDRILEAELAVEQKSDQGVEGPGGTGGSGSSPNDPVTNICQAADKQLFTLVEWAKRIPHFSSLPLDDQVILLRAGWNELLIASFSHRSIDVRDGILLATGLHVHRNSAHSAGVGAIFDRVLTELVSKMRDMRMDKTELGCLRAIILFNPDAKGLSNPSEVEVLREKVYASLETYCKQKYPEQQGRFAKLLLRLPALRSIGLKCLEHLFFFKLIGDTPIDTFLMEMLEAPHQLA
Chain of human Vitamin D Receptor (VDR), VDR (gene 7421) (P11473 whole entry, looked up, the tested form may be a part): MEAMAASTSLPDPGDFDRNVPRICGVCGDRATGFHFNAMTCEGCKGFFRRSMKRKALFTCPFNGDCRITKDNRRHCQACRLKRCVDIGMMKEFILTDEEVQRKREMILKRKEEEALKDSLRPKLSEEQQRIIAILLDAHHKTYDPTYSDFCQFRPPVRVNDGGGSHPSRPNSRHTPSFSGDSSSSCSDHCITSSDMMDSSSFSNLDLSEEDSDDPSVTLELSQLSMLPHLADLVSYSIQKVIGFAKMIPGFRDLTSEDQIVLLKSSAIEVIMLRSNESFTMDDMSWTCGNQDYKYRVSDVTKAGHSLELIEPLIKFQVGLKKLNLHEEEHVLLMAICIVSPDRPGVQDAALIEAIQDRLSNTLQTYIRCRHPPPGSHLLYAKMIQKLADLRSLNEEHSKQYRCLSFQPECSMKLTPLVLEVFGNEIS
Chain of human Thyroid Receptor alpha (THRa1), THRA (gene 7067) (P10827 whole entry, looked up, the tested form may be a part): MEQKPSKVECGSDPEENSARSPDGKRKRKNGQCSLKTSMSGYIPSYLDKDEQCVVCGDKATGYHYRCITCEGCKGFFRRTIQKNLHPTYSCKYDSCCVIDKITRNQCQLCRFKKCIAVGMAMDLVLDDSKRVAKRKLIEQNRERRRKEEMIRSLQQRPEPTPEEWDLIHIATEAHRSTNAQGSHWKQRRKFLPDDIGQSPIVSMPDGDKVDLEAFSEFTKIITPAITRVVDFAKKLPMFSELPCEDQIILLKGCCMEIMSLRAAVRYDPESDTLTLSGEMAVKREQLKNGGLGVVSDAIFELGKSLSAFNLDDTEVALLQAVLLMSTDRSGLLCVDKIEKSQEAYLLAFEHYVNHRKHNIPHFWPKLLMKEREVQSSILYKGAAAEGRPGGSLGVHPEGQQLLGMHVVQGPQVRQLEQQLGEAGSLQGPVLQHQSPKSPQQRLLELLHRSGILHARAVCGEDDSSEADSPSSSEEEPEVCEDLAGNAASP
Chain of E-selectin (Homo sapiens) (P16581 whole entry, looked up): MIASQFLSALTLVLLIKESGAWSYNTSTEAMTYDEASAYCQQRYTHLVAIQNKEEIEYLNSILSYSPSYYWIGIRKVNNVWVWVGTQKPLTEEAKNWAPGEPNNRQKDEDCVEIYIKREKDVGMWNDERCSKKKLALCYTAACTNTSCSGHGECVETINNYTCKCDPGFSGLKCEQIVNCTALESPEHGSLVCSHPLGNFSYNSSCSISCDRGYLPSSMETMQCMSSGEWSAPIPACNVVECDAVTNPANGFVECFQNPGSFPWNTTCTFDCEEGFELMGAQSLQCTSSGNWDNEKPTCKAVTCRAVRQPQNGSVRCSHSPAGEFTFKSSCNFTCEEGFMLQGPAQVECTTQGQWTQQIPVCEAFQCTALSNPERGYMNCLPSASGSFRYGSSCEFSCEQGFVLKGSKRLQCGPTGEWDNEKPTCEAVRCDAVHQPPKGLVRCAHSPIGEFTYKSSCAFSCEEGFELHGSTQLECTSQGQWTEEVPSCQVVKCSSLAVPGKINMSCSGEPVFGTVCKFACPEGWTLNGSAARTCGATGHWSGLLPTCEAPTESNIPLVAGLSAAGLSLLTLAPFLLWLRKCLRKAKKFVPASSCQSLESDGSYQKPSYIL

FC(F)(F)N1C(F)(F)C(F)(F)OC(F)(F)C1(F)F
inactive: [1] | [2]

O=C(CC(=O)C(F)(F)C(F)(F)C(F)(F)F)c1cccs1
active: [3] 51.4 µM and 52.5 µM | [4] 29.5 µM and 28.9 µM | [5] 40 µM and 41.2 µM | [6] 23.5 µM and 29.1 µM | [7] 24.1 µM and 24.6 µM | [8] 15.8 µM and 17.3 µM | [9] 51.9 µM and 52.2 µM | [11] 24.1 µM and 43.7 µM | [12] 19.1 µM and 20.2 µM | [13] 34.4 µM and 44.3 µM | [14] 30 µM and 37.9 µM | [16] 49.1 µM and 54.8 µM | [17] 8.16 µM
inactive: [1] | [10] | [15] | [17]

O=C1NS(=O)(=O)c2ccccc21
active: [12] 5.01 µM
inactive: [1] | [5] | [6] | [7] | [8] | [9] | [11] | [18] | [19] | [12] | [13] | [14] | [15] | [16] | [17]

O=P(O)(O)CCC(F)(F)C(F)(F)C(F)(F)C(F)(F)C(F)(F)C(F)(F)C(F)(F)C(F)(F)F
active: [11] 47 µM | [13] 42.7 µM
inactive: [1] | [2] | [5] | [6] | [7] | [8] | [9] | [10] | [11] | [12] | [13] | [14] | [15] | [16] | [17]
